Pf apPOL block – Pf-apPOL DNA polymerase inhibition; Recombinant Pf-apPOL, molecular beacon fluorescence, 1.5 h; inhibition, % at 10 µM; 210,000 tested, 0.25% active
mHTT CaM bind – inhibitors of human mutant huntingtin-calmodulin interaction. P42858. AlphaScreen His-mHTT/GST-CaM binding, luminescence. inhibition, % at 15 µM. 190,000 tested, 3.6% active
Of the large screens only hits and unclear results are named; the others gave an inactive call; ! = not active in a repeat. Hits are enriched below; roughly 3.5% of the tested compounds scored in any of these assays. Cut-off read from the data, not from the text of the source: active = inhibition above about 50%; inactive = the rest.

CCn1c(=O)c(N2CCC(NC(=O)NCCCOC)CC2)nc2ccccc21	none
O=C1NC(=O)N(c2cccc(C(F)(F)F)c2)C(=O)/C1=C/c1ccc(O)cc1	mHTT CaM bind 52
O=C(CC1(O)C(=O)N(CCc2ccccc2)c2ccccc21)c1cccs1 (configuration not stated)	none
CN(CC(=O)NC1CCCC1)S(=O)(=O)c1ccc(Br)s1	none
CC1=NN(C(=O)c2ccccc2F)C(O)(c2ccc(Cl)cc2)C1 (configuration not stated)	none
CC1(C(=O)NCc2ccc(F)cc2)CCCN(C(=O)Nc2ccccc2Cl)C1 (configuration not stated)	none
O=C(Nc1ccc(Nc2ccccc2)cc1)c1ccc(Br)o1	mHTT CaM bind 61.0
CCOc1cc(CNc2ccc3c(c2)CCC3)ccc1O	mHTT CaM bind 51.4
O=C1CC(NCCCN2CCOCC2)C(=O)N1c1ccc(Br)cc1 (configuration not stated)	mHTT CaM bind 54
COc1ccccc1CC(=O)N1CC2CC(NC(=O)c3ccccc3)C1C2 (configuration not stated)	none
CSc1nnc(-c2nn(C)c3c2CN(C(=O)CCC2CCCC2)CC3)n1C	none
COc1ccc(N2CCN(Cc3nc4cc(Cl)c(Cl)cc4[nH]c3=O)CC2)cc1	mHTT CaM bind 53
COc1ccc(-c2csc(Nc3ncccc3C)n2)cc1C	none
Cc1ccc(-c2nnc(N3CCC(C(=O)NCc4ccc(F)cc4F)CC3)o2)cc1	none
Cc1cccc(Nc2nccc(C3CCCN(C(=O)C(C)C)C3)n2)c1 (configuration not stated)	none
Cc1cc2c(c(C)c1Br)C(c1ccc3c(c1)OCO3)CC(=O)O2 (configuration not stated)	none
CC1=NN(c2ccccc2)C(=O)C1	none (no result: mHTT CaM bind)
CC1C(=O)N(Cc2cn(Cc3ccco3)nn2)CCS(=O)(=O)N1Cc1ccc(-c2ccncc2)cc1 (configuration not stated)	none
O=C(c1c[nH]c2ccccc12)N1CCC2(CC1)NC(=O)N(Cc1ccc(F)cc1)C2=O	mHTT CaM bind 58.1
COc1cccc(CNC(=O)c2cc3c(s2)CN(C2CC2)C3)c1	none
NC(=O)C1CCN(C(=O)CN(Cc2ccccc2)S(=O)(=O)c2ccc(F)cc2)CC1	none
O=C(OC1OC2COC(=O)c3cc(O)c(O)c(O)c3-c3c(cc(O)c(O)c3O)C(=O)OC(C2O)C1O)c1cc(O)c(O)c(O)c1 (configuration not stated)	Pf apPOL block 99.0 (no result: mHTT CaM bind)
COc1cccc(/C=C2/N=C(c3cncc(Br)c3)OC2=O)c1OC	none
CN1c2cc(F)ccc2C(=O)NC12CCN(C(=O)Nc1ccc3c(c1)OCO3)CC2	none
COc1ccc(C2C(C(=O)Nc3ccc(F)c(Cl)c3)CC(=O)N2c2ccc(OC)cc2)cc1 (configuration not stated)	mHTT CaM bind 100.0
CC(C)c1ccc(C2C3CCCC=C3C(C#N)=C(N)C2(C#N)C#N)cc1 (configuration not stated)	mHTT CaM bind 55.0
O=C(NC1CCSC1)c1ccccc1NS(=O)(=O)c1ccccc1 (configuration not stated)	none (no result: mHTT CaM bind)
COc1cc(/C=C2/C(=O)N(c3cccc(Br)c3)N=C2C)ccc1OC(C)C	none
Cc1noc(-c2cccnc2)c1C(=O)N1CCC(Cc2ccccc2)CC1	none
O=C(Cc1csc(NC(=O)c2ncccn2)n1)NCc1ccccc1Cl	mHTT CaM bind 98
Cc1ccc(-n2sc(=O)n(Cc3ccc(F)cc3)c2=O)cc1	none (no result: mHTT CaM bind)
Cc1ccccc1NC1=C(N2CCOCC2)C(=O)c2ccccc2C1=O	none
O=C1C(=Cc2ccccc2)Oc2c1ccc(O)c2CN1CCCC1	none
O=C1CSC(c2ccccc2)N1c1ccc(Oc2ccccc2)cc1 (configuration not stated)	mHTT CaM bind 78.0
Nc1nc(NC(=O)c2ccc(F)cc2)nn1-c1ccccc1	Pf apPOL block 65
COc1c(Cl)cc(/C=C2\C(=O)NN(c3ccccc3)C2=O)cc1Cl	mHTT CaM bind 96
Cc1ccc(OCC(=O)Nc2c(C)ccc3nsnc23)c(C)c1	none
CN1C(=O)S/C(=C\c2ccc(Sc3ccccc3)o2)C1=O	none
Cc1cccc(NC(=O)C2CCCN(c3ncc(-c4ccccc4)cn3)C2)c1 (configuration not stated)	none
CCC(C(=O)N1CCc2cn(CCOC)c3cccc(c23)C1)c1ccccc1 (configuration not stated)	mHTT CaM bind 63
COc1cccc(C(=O)NCc2[nH]nc3ccccc23)c1	mHTT CaM bind 51.9
N#CC1=C(N)OC2=C(C(=O)CC(c3ccccc3)C2)C1C1CCCCC1 (configuration not stated)	Pf apPOL block 51!, mHTT CaM bind 60!
O=C(CN1C(=O)/C(=C/c2ccccc2F)Sc2ccccc21)N1CCCCC1	none
O=C(NCCc1ccccc1)N1CCC2(CC1)Nc1cc(F)ccc1-n1cccc12	mHTT CaM bind 56
Cc1nc2c(C(=O)NCCC(C)C)cnn2c(C)c1Cc1cccc(Cl)c1	none
COc1cc(C2C(C#N)=C(N)N(c3ccccc3)C3=C2C(=O)CCC3)cc(OC)c1OC (configuration not stated)	none
CC1(C(=O)NCc2ccccc2)CCCN(C(=O)c2cccc(F)c2)C1 (configuration not stated)	none
O=C(c1ccccc1)N1N=C(C(F)(F)F)CC1(O)c1cccc([N+](=O)[O-])c1 (configuration not stated)	mHTT CaM bind 53.0
Brc1ncnc2nc[nH]c12	none (no result: Pf apPOL block)
COc1ccc(C(=O)NC(Nc2ccc([N+](=O)[O-])cc2)C(Cl)(Cl)Cl)cc1 (configuration not stated)	none
Cc1cn2c(=O)c(C(=O)Nc3nc4c(C)cccc4s3)cnc2s1	none
Cn1c(=O)n(CC(=O)Nc2ccc(OC(F)(F)Cl)cc2)c2ccccc21	none
N#Cc1sc2nc(C34CC5CC(CC(C5)C3)C4)ccc2c1N	none (no result: Pf apPOL block)
O=C1CC(c2ccc(Cl)cc2)CC2=C1C(c1ccccc1[N+](=O)[O-])Nc1ccccc1N2 (configuration not stated)	none
Cc1ccc(CN2CCc3nc(N4CCC(C)CC4)ncc3C2)cc1C	mHTT CaM bind 72
Cc1cc(C)cc(N2CC(C(=O)N(C)Cc3ccccc3)CC2=O)c1 (configuration not stated)	none
COc1cccc(CNc2ccc(F)c(Cl)c2)c1OC	none
CCCCCCN1C[C@@H](n2cc(C3CC3)nn2)[C@H](O)C[C@@H]1c1ccc(OC)cc1	none
CC(C)CC(=O)N1CCc2cn(CC(C)C)c3cccc(c23)C1	none
COc1cc(C(CCN2CCCC(C)C2)c2c(OC)cc(OC)c3c(-c4ccccc4)cc(=O)oc23)cc(OC)c1OC (configuration not stated)	mHTT CaM bind 87
CN1CC(=CC=Cc2ccccc2)C(=O)C(=CC=Cc2ccccc2)C1	none (no result: mHTT CaM bind)
Cc1ccc(C2=N/C(=C\c3cccc(Br)c3)C(=O)O2)cc1[N+](=O)[O-]	mHTT CaM bind 51
COc1cc2c(cc1OC)C(C)N(c1ccc(N3C(=O)CC(C)C3=O)cc1[N+](=O)[O-])CC2 (configuration not stated)	mHTT CaM bind 60
O=C(CNc1ccccc1Cl)c1ccccc1	mHTT CaM bind 100
Cn1c(N2CCC(C(=O)Nc3ccc(Cl)cc3)CC2)cc(=O)n(C)c1=O	none
Cn1cnc([N+](=O)[O-])c1Sc1nc2ccccc2[nH]1	none
O=c1cc2oc3cc(O)c(O)cc3c(-c3ccccc3O)c-2cc1O	mHTT CaM bind 84.6
Cc1ccc(NC(=O)C2CCN(c3cncnc3N3CCOCC3)CC2)cc1C	none
O=C1CCC(=O)N1c1ccc(Sc2ccc([N+](=O)[O-])cc2)cc1	none
O=C(Nc1ccc(Cl)cc1)C1CC(=O)N(CCc2c[nH]c3ccc(F)cc23)C1 (configuration not stated)	none
COc1cccc(Oc2c(C)oc3c4c(ccc3c2=O)OCN(Cc2ccccn2)C4)c1	mHTT CaM bind 100.3
C=C[C@@H]1c2cc(C)ccc2N(S(=O)(=O)c2ccc(C)cc2)[C@H](c2ccc(C(C)(F)F)cc2)C1(C#N)C#N	mHTT CaM bind 90
Cc1cc(C)n2nc(SCC(=O)Nc3ccc(C)c(Cl)c3)nc2n1	mHTT CaM bind 51
COc1ccc(NC(=O)C2CC(=O)N(CCc3c[nH]c4ccc(C)cc34)C2)cc1 (configuration not stated)	none
O=C(Nc1nccs1)C1COc2ccccc2O1 (configuration not stated)	none
CCc1ccc(S(=O)(=O)N=C2C=C(Nc3ccccc3)C(=O)c3ccccc32)cc1	mHTT CaM bind 93.0
CCN1CCCc2cc(CCNC(=O)Nc3ccc(OC)c(OC)c3)ccc21	mHTT CaM bind 86

Source: PubChem BioAssay
